# Assay results taken from PubChem BioAssay (NCATS).
# Results filed as inconclusive are left out. Where a call stands in place of a potency, no number is given. Activity calls are given as the source filed them. Unless noted, the call rests on the fitted dose curve; in most records, active means well fitted curve in the direction sought with a large enough effect; inconclusive means small, poorly fitted or top-dose-only effect, or another doubt; inactive means no such curve, though single readings can be large; an effect the other way counts as inactive or inconclusive.
# Columns and labels:
# [1] = biological target: Aldehyde dehydrogenase, mitochondrial (Homo sapiens) (UniProt P05091); experiment: qHTS for Inhibitors of the Aldehyde Dehydrogenase Family (ALDH2) Confirmatory screens (AID 2061303; active means well fitted inhibition curve with a large enough effect; title and protocol of this record describe different tests; further: nearly all actives have a fitted effect of over 45% in size; further: potency means the concentration at half of the fitted maximal effect)
# [2] = biological target: Aldehyde dehydrogenase, mitochondrial (Homo sapiens) (UniProt P05091); experiment: qHTS for Inhibitors of the Aldehyde Dehydrogenase Family (ALDH2) Primary screen (AID 2061308); further: nearly all actives have a fitted effect of over 55% in size; further: potency means the concentration at half of the fitted maximal effect
# [3] = biological target: Retinaldehyde dehydrogenase 3 (Homo sapiens) (UniProt P47895); experiment: qHTS for Inhibitors of the Aldehyde Dehydrogenase Family (ALDH1A3) Confirmatory screens (AID 2061311); further: nearly all actives have a fitted effect of over 60% in size; further: potency means the concentration at half of the fitted maximal effect
# [4] = biological target: Retinal dehydrogenase 2 (Homo sapiens) (UniProt O94788); experiment: qHTS for Inhibitors of the Aldehyde Dehydrogenase Family (ALDH1A2) Confirmation screens (AID 2061314); further: nearly all actives have a fitted effect of over 65% in size; further: potency means the concentration at half of the fitted maximal effect
# [5] = biological target: Retinaldehyde dehydrogenase 3 (Homo sapiens) (UniProt P47895); experiment: qHTS for Inhibitors of the Aldehyde Dehydrogenase Family (ALDH1A3) Primary screen (AID 2061315)
# [6] = biological target: Aldehyde dehydrogenase 1A1 (Homo sapiens) (UniProt P00352); experiment: qHTS for Inhibitors of the Aldehyde Dehydrogenase Family (ALDH1A1) Confirmatory screens (AID 2061316); further: nearly all actives have a fitted effect of over 65% in size; further: potency means the concentration at half of the fitted maximal effect
# [7] = BET inhibitor-based combinations targeting novel dependencies in MECOM-rearranged (r) AML: OCI-AML3 cell line (AID 2202232); conditions: Potency: OCI-AML3 viability; further: potency means the concentration at half of the fitted maximal effect; nearly all actives have a fitted effect of over 35% in size
# Outline: (§1)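 Cells were plated at 500 per well and exposed to an 11-point dose series of each drug for 48 hr. Viability was measured by CellTiter-Glo luminescence, normalized to DMSO and empty-well controls, and summarized as AUC and per-cell-line Z-AUC.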
# [8] = BET inhibitor-based combinations targeting novel dependencies in MECOM-rearranged (r) AML: MV-4-11 cell line (AID 2202233); further: potency means the concentration at half of the fitted maximal effect; nearly all actives have a fitted effect of over 45% in size
# Outline: (§2)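 Activity is given as area under the curve and as Z-AUC, mean-centred within each cell line. It comes from 11-point dose curves normalized to DMSO and empty wells. CellTiter-Glo luminescence was read after 48 hr drug exposure of 500 cells/well.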
# [9] = BET inhibitor-based combinations targeting novel dependencies in MECOM-rearranged (r) AML: HNT-34 cell line (AID 2202234); further: potency means the concentration at half of the fitted maximal effect; nearly all actives have a fitted effect of over 35% in size
# Outline: as §2
# [10] = BET inhibitor-based combinations targeting novel dependencies in MECOM-rearranged (r) AML: UCSD-AML1 cell line (AID 2202235); further: potency means the concentration at half of the fitted maximal effect; nearly all actives have a fitted effect of over 40% in size
# Outline: as §2
# [11] = BET inhibitor-based combinations targeting novel dependencies in MECOM-rearranged (r) AML: AML-194 cell line (AID 2202237; further: potency means the concentration at half of the fitted maximal effect; nearly all actives have a fitted effect of over 40% in size)
# Outline: as §1
# [12] = biological target: Retinaldehyde dehydrogenase 3 (Homo sapiens) (UniProt P47895); experiment: qHTS for Inhibitors of the Aldehyde Dehydrogenase Family (ALDH1A3) Validation screen (AID 2061312); further: nearly all actives have a fitted effect of over 45% in size
smiles,measurement,setting,value
CS(=O)(=O)c1ccc(C(=O)OCC(=O)N2Cc3ccccc3C2)cc1[N+](=O)[O-],Potency,[1],inactive
same,Potency,[2],inactive
same,Potency,[3],28.2 µM (active)
same,Potency,[4],7.98 µM (active)
same,Potency,[5],inactive
NC(=O)N1CCN(c2nc(-c3ccc(Br)cc3)cs2)CC1,Potency,[1],inactive
same,Potency,[2],inactive
same,Potency,[3],inactive
same,Potency,[4],inactive
same,Potency,[5],inactive
same,Potency,[6],inactive
Cc1cc(C)nc(NC(=S)N2CCN(c3cccc4ccncc34)CC2)c1,Potency,[1],12.7 µM (active)
same,Potency,[2],3.16 µM (active)
same,Potency,[3],11.3 µM (active)
same,Potency,[4],10.1 µM (active)
same,Potency,[6],4 µM (active)
O=C(/C=C/c1ccc([N+](=O)[O-])o1)Nc1cccc([S+](=O)([O-])Nc2ccccc2F)c1,Potency,[1],inactive
same,Potency,[2],inactive
same,Potency,[3],inactive
same,Potency,[4],7.98 µM (active)
same,Potency,[5],inactive
same,Potency,[6],7.98 µM (active)
COc1ccc([N+](=O)[O-])c(S(=O)(=O)c2ccccc2)n1,Potency,[1],17.8 µM (active)
same,Potency,[2],4.47 µM (active)
same,Potency,[3],5.65 µM (active)
same,Potency,[4],15.8 µM (active)
same,Potency,[6],2.01 µM (active)
N#CN1CCC(NS(=O)(=O)c2ccc(F)cc2)CC1,Potency,[1],inactive
same,Potency,[2],inactive
same,Potency,[3],inactive
same,Potency,[4],inactive
same,Potency,[5],inactive
same,Potency,[6],inactive
CCOC(=O)C1CCN(c2nc(-c3ccc(Br)cc3)cs2)CC1,Potency,[1],inactive
same,Potency,[2],inactive
same,Potency,[3],inactive
same,Potency,[4],inactive
same,Potency,[5],inactive
same,Potency,[6],inactive
FC(F)(F)c1cc(-c2ccc(CNc3nc(-c4ccncc4)nc4ccccc34)cc2)ccn1,Potency,[1],8.91 µM (active)
same,Potency,[2],inactive
same,Potency,[3],2.52 µM (active)
same,Potency,[4],10 µM (active)
same,Potency,[5],inactive
CN1CCN(c2cccc(CNc3nn4c(=O)c5ccccc5nc4s3)c2)CC1,Potency,[1],inactive
same,Potency,[2],inactive
same,Potency,[3],inactive
same,Potency,[4],25.2 µM (active)
same,Potency,[5],inactive
NC(=O)C1CCN(c2nc(-c3ccc(F)cc3)cs2)CC1,Potency,[1],inactive
same,Potency,[2],inactive
same,Potency,[3],inactive
same,Potency,[4],inactive
same,Potency,[5],inactive
O=C1CCCC2=C1C(c1[nH]ncc1Cl)NC(=NCc1ncc[nH]1)N2 (configuration not stated),Potency,[1],inactive
same,Potency,[2],inactive
same,Potency,[3],inactive
same,Potency,[4],inactive
same,Potency,[5],inactive
same,Potency,[6],inactive
NC(=O)C1CCN(c2ncc(-c3cccc(N4CCCC4)c3)s2)CC1,Potency,[1],12.7 µM (active)
same,Potency,[2],inactive
same,Potency,[3],7.98 µM (active)
same,Potency,[4],11.3 µM (active)
same,Potency,[5],inactive
same,Potency,[6],3.57 µM (active)
O=S(=O)(Nc1cc(O)cc2cccnc12)c1ccc(Cl)s1,Potency,[1],8.96 µM (active)
same,Potency,[2],0.631 µM (active)
same,Potency,[3],0.504 µM (active)
same,Potency,[4],2.01 µM (active)
same,Potency,[6],4 µM (active)
Cc1cc(C)nc(NC(=S)N2CCN(c3ccc4nsnc4c3)CC2)c1,Potency,[1],8.96 µM (active)
same,Potency,[2],7.94 µM (active)
same,Potency,[3],1.13 µM (active)
same,Potency,[4],6.34 µM (active)
same,Potency,[6],1.79 µM (active)
Cc1ccc(S(=O)(=O)c2ccc([N+](=O)[O-])cn2)cc1,Potency,[1],2 µM (active)
same,Potency,[2],2 µM (active)
same,Potency,[3],4.47 µM (active)
same,Potency,[4],1.13 µM (active)
same,Potency,[6],0.634 µM (active)
Cc1c(P(=O)(c2ccccc2)c2ccccc2)c2ccccc2n1C,Potency,[1],inactive
same,Potency,[2],inactive
same,Potency,[3],7.12 µM (active)
same,Potency,[4],inactive
same,Potency,[5],inactive
same,Potency,[6],10.1 µM (active)
O=C1Nc2ccccc2/C1=C\c1ccc(C(=O)O)cc1,Potency,[1],inactive
same,Potency,[2],inactive
same,Potency,[3],inactive
same,Potency,[4],inactive
same,Potency,[5],inactive
same,Potency,[6],inactive
c1cn2cc(-c3ccc4cn[nH]c4c3)nc(Nc3ccc(N4CCOCC4)cc3)c2n1,Potency,[7],5.25 µM (active)
same,Potency,[8],1.66 µM (active)
same,Potency,[9],4.17 µM (active)
same,Potency,[10],10.5 µM (active)
same,Potency,[11],1.32 µM (active)
O=S(=O)(Cc1ccccc1)Nc1ccc(-c2ccc3c(cnn3-c3ccc(F)cc3)c2)c(C(F)(F)F)c1,Potency,[2],inactive
same,Potency,[12],inactive
same,Potency,[5],inactive
O=C(NCc1ccccc1)c1ccc2c(=O)n(-c3cccc(C(F)(F)F)c3)c(=S)[nH]c2c1,Potency,[2],inactive
same,Potency,[12],inactive
same,Potency,[5],inactive
N[C@@H](CC(=O)N1CCn2c(nnc2C(F)(F)F)C1)Cc1[nH]nc2c(F)c(F)ccc12,Potency,[2],inactive
same,Potency,[12],inactive
same,Potency,[5],inactive
O=C1c2cccc3cccc(c23)C(=O)N1CCN1CCN(S(=O)(=O)c2cccc([N+](=O)[O-])c2)CC1,Potency,[1],inactive
same,Potency,[3],inactive
same,Potency,[4],inactive
same,Potency,[6],inactive
CC1(C)O[C@@]2(C)CC[C@@H]1C[C@@H]2OC1OC(CO)C(O)C(O)C1O (some centres not stated),Potency,[1],inactive
same,Potency,[2],inactive
same,Potency,[4],inactive
same,Potency,[5],inactive
same,Potency,[6],inactive
OC[C@H]1O[C@@H](OCCc2ccccc2)[C@H](O[C@@H]2OC[C@](O)(CO)[C@H]2O)[C@@H](O)[C@@H]1O,Potency,[2],inactive
Cc1nc(NCc2ccc(-c3cccnc3)cc2)c2ccccc2n1,Potency,[1],inactive
same,Potency,[2],inactive
same,Potency,[4],inactive
same,Potency,[5],inactive
same,Potency,[6],inactive
